From PubChem BioAssay (NCATS)
Several values for one entry are separate records, joined by “and”; a condition that tells them apart may be missing. Equal entries are not always repeated. Results filed as inconclusive are left out. Where a call stands in place of a potency, no number is given. Activity calls are given as the source filed them. Unless noted, calls come from the whole dose curve.

Tests used:
[1] = Cell Viability - N2a (AID 540; active = well fitted curve in the direction sought with a large enough effect; an effect the other way counts as inactive or inconclusive; note: nearly all actives have a fitted effect of over 45% in size)
Outline: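 Luminescent ATP signal (CellTiter-Glo, 20 min at room temperature) served as the viability read-out after N2a cells were treated with compounds for 40 hours at 37 °C. Concentration-response data were fitted to the Hill equation for AC50.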

[2] = Cell Viability - NIH 3T3 (AID 541; active = well fitted curve in the direction sought with a large enough effect; an effect the other way counts as inactive or inconclusive; note: nearly all actives have a fitted effect of over 25% in size)
Outline: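 Luminescent ATP signal (CellTiter-Glo) served as the viability read-out after NIH 3T3 cells were exposed to compounds over a concentration range for 40 hr at 37 °C. Hill-equation modelling of concentration-response data gave AC50.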

[3] = Cell Viability - HUV-EC-C (AID 542; active = well fitted curve in the direction sought with a large enough effect; an effect the other way counts as inactive or inconclusive; note: nearly all actives have a fitted effect of over 35% in size)
Outline: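 qHTS cytotoxicity: HUV-EC-C, 1000 cells/well, 5 hr settle, compound 40 hr 37 °C, CellTiter-Glo, luminescence. AC50 via Hill equation.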

[4] = Cell Viability - H-4-II-E (AID 543; active = well fitted curve in the direction sought with a large enough effect; an effect the other way counts as inactive or inconclusive; note: nearly all actives have a fitted effect of over 35% in size)
Outline: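 Luminescent ATP signal (CellTiter-Glo) served as the viability read-out, with cytotoxicity seen as a concentration-dependent ATP drop. Cells were treated for 40 hours in complete medium. AC50 values derive from Hill-equation modelling.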

[5] = Cell Viability - SH-SY5Y (AID 544; active = well fitted curve in the direction sought with a large enough effect; an effect the other way counts as inactive or inconclusive; note: nearly all actives have a fitted effect of over 55% in size)
Outline: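 Luminescent ATP read-out (CellTiter-Glo) measures loss of viable SH-SY5Y neuroblastoma cells after 40 hr compound exposure at 37 °C. AC50 values derive from standard Hill modelling of qHTS concentration-response data.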

[6] = Cell Viability - Renal Proximal Tubule (AID 545; active = well fitted curve in the direction sought with a large enough effect; an effect the other way counts as inactive or inconclusive; note: nearly all actives have a fitted effect of over 40% in size)
Outline: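 Rat renal proximal tubule primary cells, 1000/well, exposed to compounds for 40 hr at 37 °C in complete medium; cellular ATP read by CellTiter-Glo luminescence. AC50 from concentration-response fitted with standard Hill equation.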

[7] = Cell Viability - Mesenchymal (AID 546; active = well fitted curve in the direction sought with a large enough effect; an effect the other way counts as inactive or inconclusive;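 note: cells exposed to compound for 40 hours before reading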)
Outline: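 Normal human renal glomerulus-derived kidney mesenchymal cells, 1000 per well in complete medium, were treated with compounds for 40 hr at 37 °C. Viability was read as intracellular ATP by CellTiter-Glo luminescence; AC50 values came from Hill-equation fits of qHTS concentration-response data.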

[8] = biological target: Androgen receptor (Homo sapiens) (UniProt P10275); assay: qHTS assay for small molecule agonists of androgen receptor signaling (AID 588515; active = well fitted curve in the direction sought with a large enough effect in the signal ratio, with a control signal flat; the % refers to the signal ratio); settings: AR-UAS-bla HEK293, beta-lactamase ratio, agonist 16 h; stronger effect = higher value
Chain of Androgen receptor (Homo sapiens) (P10275 whole entry, looked up): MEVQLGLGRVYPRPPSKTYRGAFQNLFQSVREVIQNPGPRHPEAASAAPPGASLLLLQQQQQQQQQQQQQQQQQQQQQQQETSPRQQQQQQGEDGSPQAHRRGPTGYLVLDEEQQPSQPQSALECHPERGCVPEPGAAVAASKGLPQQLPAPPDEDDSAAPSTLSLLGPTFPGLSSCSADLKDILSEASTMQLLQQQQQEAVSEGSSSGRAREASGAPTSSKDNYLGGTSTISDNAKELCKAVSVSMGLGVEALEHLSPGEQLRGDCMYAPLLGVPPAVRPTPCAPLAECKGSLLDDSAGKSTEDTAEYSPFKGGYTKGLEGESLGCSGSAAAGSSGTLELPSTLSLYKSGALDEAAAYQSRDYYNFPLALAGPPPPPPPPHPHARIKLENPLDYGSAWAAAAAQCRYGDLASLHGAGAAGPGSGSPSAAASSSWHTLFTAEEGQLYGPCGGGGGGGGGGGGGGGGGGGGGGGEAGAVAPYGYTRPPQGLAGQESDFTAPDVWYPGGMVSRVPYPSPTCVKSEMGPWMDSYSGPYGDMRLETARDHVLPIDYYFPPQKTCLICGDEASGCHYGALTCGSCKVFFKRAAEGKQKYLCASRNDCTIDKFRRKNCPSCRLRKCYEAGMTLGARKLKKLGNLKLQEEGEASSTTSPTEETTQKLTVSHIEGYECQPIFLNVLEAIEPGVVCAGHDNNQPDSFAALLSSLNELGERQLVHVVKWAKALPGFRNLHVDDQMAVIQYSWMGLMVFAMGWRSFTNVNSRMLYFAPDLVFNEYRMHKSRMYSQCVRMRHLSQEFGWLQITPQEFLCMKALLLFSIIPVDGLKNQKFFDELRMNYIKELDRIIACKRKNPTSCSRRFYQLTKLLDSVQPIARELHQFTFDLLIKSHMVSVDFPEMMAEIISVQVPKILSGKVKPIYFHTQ
Outline: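 EC50 and efficacy came from Hill fits of titrations (up to 92 uM) normalized to 30 nM R1881 as 100% and DMSO as 0%. Compound exposure was 16 h at 37 C on AR-UAS-bla HEK293 cells, with a 405/460/530 nm CCF4 fluorescence read.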

[9] = biological target: Androgen receptor (Homo sapiens) (UniProt P10275); assay: qHTS assay for small molecule antagonists of androgen receptor signaling (AID 588516; active = well fitted curve in the direction sought with a large enough effect in the signal ratio, with a control signal flat, not every such curve was filed as active; the % refers to the signal ratio)
Outline: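 AR-UAS-bla GripTite HEK 293 cells (2000/well) treated with compound titrations plus 10 nM R1881 for 16 h at 37C. Beta-lactamase read by CCF4 FRET (460/530 nm); IC50 from Hill fits, normalized to R1881 and DMSO control wells.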

[10] = biological target: Glucocorticoid receptor (Homo sapiens) (UniProt P04150); assay: qHTS assay for small molecule agonists of glucocorticoid receptor signaling (AID 588532; active = well fitted curve in the direction sought with a large enough effect in the signal ratio, with a control signal flat; the % refers to the signal ratio); settings: HeLa MMTV-bla, beta-lactamase ratio, agonist, 18 h; stronger effect = higher value; percent of dexamethasone control, DMSO zero
Chain of Glucocorticoid receptor (Homo sapiens) (P04150 whole entry, looked up): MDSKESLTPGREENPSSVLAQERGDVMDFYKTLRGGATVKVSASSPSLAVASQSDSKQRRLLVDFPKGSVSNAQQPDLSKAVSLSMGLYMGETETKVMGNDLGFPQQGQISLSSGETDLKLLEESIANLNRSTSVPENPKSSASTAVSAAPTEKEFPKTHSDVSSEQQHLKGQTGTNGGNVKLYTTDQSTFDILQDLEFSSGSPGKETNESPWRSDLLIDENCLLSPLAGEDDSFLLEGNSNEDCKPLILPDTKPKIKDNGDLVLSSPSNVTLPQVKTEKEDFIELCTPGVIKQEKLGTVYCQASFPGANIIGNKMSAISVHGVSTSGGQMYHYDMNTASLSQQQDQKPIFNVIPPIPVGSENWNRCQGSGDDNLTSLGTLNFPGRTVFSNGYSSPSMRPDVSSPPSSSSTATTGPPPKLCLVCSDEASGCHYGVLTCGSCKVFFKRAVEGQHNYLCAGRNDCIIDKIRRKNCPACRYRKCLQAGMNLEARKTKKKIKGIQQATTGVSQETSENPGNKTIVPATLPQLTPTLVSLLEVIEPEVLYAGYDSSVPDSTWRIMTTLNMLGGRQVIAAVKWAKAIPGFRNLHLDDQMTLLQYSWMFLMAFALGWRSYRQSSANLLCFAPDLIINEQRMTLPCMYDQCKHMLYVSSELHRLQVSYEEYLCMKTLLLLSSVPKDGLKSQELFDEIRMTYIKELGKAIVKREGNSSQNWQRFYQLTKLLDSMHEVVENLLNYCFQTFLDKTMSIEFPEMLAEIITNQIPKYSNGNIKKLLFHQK
Outline: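 Stimulation of a glucocorticoid response element-driven beta-lactamase gene was measured in HeLa cells. Responses were scaled between DMSO basal and 0.1 uM dexamethasone, then fitted for half-maximal stimulation.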

[11] = biological target: Glucocorticoid receptor (Homo sapiens) (UniProt P04150); assay: qHTS assay for small molecule antagonists of glucocorticoid receptor signaling (AID 588533; active = well fitted inhibition curve with a large enough effect in the signal ratio, with a control signal flat, not every such curve was filed as active; the % refers to the signal ratio;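 note: cells stimulated with 2 nM dexamethasone as agonist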)
Outline: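 Antagonist-mode qHTS: compound titrations added to GRE-bla HeLa cells, then dexamethasone 2 nM final; 18 h, 37 C. CCF4 FRET fluorescence normalized to dexamethasone and DMSO; IC50 from Hill fit.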

[12] = qHTS assay for small molecule antagonists of peroxisome proliferator-activated receptor delta signaling (AID 588535; active = well fitted inhibition curve with a large enough effect in the signal ratio, with a control signal flat, not every such curve was filed as active; the % refers to the signal ratio;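 for max response: cells co-treated with a PPAR-delta agonist as stimulator during compound exposure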); settings: HEK293T PPARd-UAS-bla, beta-lactamase FRET ratio, 18 h; 460 nm channel
Outline: (§1)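 Reporter: UAS-bla under PPAR-delta response element, HEK293T host. Medium: 2% charcoal/dextran FBS. Dosing: titration, 18 hrs, 37 C. Detection: CCF4, 2 hrs RT, 405 ex/460 and 530 em.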

[13] = biological target: Peroxisome proliferator-activated receptor delta (Homo sapiens) (UniProt Q03181); assay: as above
Chain of Peroxisome proliferator-activated receptor delta (Homo sapiens) (Q03181 whole entry, looked up): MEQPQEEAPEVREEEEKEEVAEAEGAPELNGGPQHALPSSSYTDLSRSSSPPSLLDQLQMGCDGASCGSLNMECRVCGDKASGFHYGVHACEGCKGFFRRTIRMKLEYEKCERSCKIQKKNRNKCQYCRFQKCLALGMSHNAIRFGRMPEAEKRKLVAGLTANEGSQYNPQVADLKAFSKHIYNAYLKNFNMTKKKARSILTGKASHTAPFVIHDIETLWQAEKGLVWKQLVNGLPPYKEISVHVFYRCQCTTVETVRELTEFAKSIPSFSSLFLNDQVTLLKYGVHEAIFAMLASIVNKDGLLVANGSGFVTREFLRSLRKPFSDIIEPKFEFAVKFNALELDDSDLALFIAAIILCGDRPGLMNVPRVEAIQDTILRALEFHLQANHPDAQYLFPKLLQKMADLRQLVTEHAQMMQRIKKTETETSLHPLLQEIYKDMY
Outline: as §1

[14] = biological target: Peroxisome proliferator-activated receptor gamma (Homo sapiens) (UniProt P37231); assay: qHTS assay for small molecule agonists of peroxisome proliferator-activated receptor gamma signaling (AID 588536; active = well fitted curve in the direction sought with a large enough effect in the signal ratio, with a control signal flat, not every such curve was filed as active; the % refers to the signal ratio)
Chain of Peroxisome proliferator-activated receptor gamma (Homo sapiens) (P37231 whole entry, looked up): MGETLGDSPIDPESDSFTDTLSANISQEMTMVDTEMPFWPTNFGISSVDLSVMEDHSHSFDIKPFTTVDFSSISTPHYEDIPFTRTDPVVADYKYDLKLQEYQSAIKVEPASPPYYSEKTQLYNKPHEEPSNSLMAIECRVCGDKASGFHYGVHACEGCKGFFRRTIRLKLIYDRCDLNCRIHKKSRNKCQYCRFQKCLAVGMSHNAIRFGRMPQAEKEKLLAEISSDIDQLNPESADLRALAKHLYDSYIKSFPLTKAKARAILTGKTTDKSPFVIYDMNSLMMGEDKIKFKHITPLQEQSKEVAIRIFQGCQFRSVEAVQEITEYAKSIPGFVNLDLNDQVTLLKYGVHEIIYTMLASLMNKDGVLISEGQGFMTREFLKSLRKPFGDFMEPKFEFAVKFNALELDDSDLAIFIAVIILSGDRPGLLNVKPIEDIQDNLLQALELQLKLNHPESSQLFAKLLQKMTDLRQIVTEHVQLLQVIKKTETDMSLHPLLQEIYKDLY
Outline: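 GeneBLAzer PPAR-gamma-UAS-bla HEK293 cells in 1% charcoal/dextran-treated FBS medium were treated 16 h at 37 C with compounds. Beta-lactamase activity was read by CCF4 ratio (460/530 nm). Response was normalized to 2 uM rosiglitazone (100%) and DMSO, then Hill-fitted for EC50 and efficacy.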

[15] = biological target: Vitamin D3 receptor (Homo sapiens) (UniProt P11473); assay: qHTS assay for small molecule antagonists of vitamin D receptor signaling (AID 588541);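 note: receptor activated by calcitriol during compound treatment; series mostly up to about 77 µM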
Chain of Vitamin D3 receptor (Homo sapiens) (P11473 whole entry, looked up): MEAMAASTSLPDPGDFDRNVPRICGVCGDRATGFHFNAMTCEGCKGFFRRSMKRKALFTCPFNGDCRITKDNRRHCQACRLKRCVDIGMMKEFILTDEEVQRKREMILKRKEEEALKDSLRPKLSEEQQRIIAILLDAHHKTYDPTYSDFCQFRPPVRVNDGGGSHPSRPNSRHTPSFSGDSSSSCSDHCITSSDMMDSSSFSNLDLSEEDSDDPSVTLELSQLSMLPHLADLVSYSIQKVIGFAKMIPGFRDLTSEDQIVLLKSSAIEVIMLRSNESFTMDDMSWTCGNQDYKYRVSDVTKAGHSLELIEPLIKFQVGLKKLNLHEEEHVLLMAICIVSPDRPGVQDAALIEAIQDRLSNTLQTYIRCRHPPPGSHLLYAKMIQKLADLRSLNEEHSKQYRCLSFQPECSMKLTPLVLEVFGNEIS
Outline: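 VDR-UAS-bla HEK293T cells (2000/well, 2% charcoal-stripped FBS) were treated with titrated compounds plus 1-alpha,25-dihydroxyvitamin D3 (50 nM or 3 nM final) for 16 h at 37 C. CCF4 beta-lactamase fluorescence was read; Hill fits gave IC50.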

[16] = biological target: Vitamin D3 receptor (Homo sapiens) (UniProt P11473); assay: qHTS assay for small molecule agonists of vitamin D receptor signaling (AID 588543)
Outline: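 VDR-UAS-bla HEK293T cells, 2000/well, 2% charcoal-stripped FBS; compound titration 16 h at 37 C; CCF4 beta-lactamase ratio read. Normalized to 50 nM 1-alpha,25-dihydroxyvitamin D3 (100%) and DMSO; Hill fit gives EC50, efficacy.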

[17] = qHTS assay for small molecule agonists of retinoid X receptor alpha signaling (AID 588544); settings: HEK293T RXRa-UAS-bla, beta-lactamase reporter, 18 h; 530 nm emission
[18] = biological target: Retinoic acid receptor RXR-alpha (Homo sapiens) (UniProt P19793); assay: as above
Chain of Retinoic acid receptor RXR-alpha (Homo sapiens) (P19793 whole entry, looked up): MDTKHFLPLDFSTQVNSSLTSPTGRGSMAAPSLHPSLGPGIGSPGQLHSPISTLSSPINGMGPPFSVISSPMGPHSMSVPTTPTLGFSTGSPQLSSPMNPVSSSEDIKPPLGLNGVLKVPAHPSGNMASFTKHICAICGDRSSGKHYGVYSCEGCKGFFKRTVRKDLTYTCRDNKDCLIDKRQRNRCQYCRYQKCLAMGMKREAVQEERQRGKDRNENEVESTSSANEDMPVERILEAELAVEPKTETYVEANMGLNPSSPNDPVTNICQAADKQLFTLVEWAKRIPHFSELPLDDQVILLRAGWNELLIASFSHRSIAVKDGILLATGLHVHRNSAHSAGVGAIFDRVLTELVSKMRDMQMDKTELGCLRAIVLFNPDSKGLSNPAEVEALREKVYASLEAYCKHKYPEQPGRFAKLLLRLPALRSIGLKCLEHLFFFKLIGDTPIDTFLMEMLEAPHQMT

[19] = biological target: Thyroid hormone receptor beta (Homo sapiens) (UniProt P10828); assay: qHTS assay for small molecule agonists of thyroid hormone receptor beta signaling (AID 588545)
Chain of Thyroid hormone receptor beta (Homo sapiens) (P10828 whole entry, looked up): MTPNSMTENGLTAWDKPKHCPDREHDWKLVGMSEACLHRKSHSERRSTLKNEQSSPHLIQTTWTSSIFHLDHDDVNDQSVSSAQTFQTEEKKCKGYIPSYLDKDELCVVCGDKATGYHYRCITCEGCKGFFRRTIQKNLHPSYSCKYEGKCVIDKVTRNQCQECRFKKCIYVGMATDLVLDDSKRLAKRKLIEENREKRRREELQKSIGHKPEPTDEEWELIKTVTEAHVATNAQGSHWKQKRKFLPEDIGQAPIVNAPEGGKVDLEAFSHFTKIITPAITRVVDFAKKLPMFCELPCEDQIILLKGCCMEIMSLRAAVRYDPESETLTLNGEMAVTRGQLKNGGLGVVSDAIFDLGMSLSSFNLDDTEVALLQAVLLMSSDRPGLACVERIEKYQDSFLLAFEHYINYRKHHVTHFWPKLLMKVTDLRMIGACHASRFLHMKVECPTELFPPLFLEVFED
Outline: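 Agonist activity was read as beta-lactamase CCF4 fluorescence (405 ex, 460/530 em), scaled between DMSO (0%) and 10 nM T3 (100%), then Hill-fitted for EC50 and efficacy. HEK 293 TR-UAS-bla cells in 2% charcoal/dextran FBS medium were exposed 18 h at 37 C.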

[20] = biological target: Retinoic acid receptor RXR-alpha (Homo sapiens) (UniProt P19793); assay: qHTS assay for small molecule antagonists of retinoid X receptor alpha signaling (AID 588546; active = well fitted inhibition curve with a large enough effect in the signal ratio, with a control signal flat, not every such curve was filed as active; the % refers to the signal ratio;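 note: cells stimulated with 9-cis-retinoic acid as agonist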); settings: HEK293T RXRa-UAS-bla, beta-lactamase ratio, antagonist mode
Outline: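 Beta-lactamase reporter inhibition, read as CCF4 fluorescence ratio (ex 405, em 460/530 nm) after 2 h at RT. HEK293T UAS-bla cells, 2500/well, were stimulated with 9-cis-RA at 500 or 100 nM final alongside test compound for 18 h at 37 C.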

## C=C(C)[C@H]1CC=C(C)C(=O)C1
[1]
  outcome: inactive
[2]
  outcome: inactive
[3]
  outcome: inactive
[4]
  outcome: inactive
[5]
  outcome: inactive
[6]
  outcome: inactive
[7]
  Potency: inactive
[8]
  activation: 12.8% (inactive) and -1.39% (inactive)
[9]
  outcome: inactive
[10]
  activation: -5.14% (inactive) and -7.53% (inactive)
[11]
  outcome: inactive
[12]
  max response: 35.6% and 28.4%
[13]
  outcome: inactive
[14]
  outcome: inactive
[15]
  outcome: inactive
[16]
  outcome: inactive
[17]
  max response: 2.29% and 4.34%
[18]
  outcome: inactive
[19]
  outcome: inactive
[20]
  max response: 30% (inactive) and -16.7% (inactive)
